Experimental data: PubChem BioAssay AID1159580 (chemical genetic matrix, 2015)
Screen size: about 5,500 compounds; about 2,000 (36%) were called active. About 18% were inconclusive and are not listed. No stated cut-off is given here; in the data, active means normalized growth mostly below about 0.91 (no sharp cut-off); inconclusive means no clear call, values can overlap the other calls; inactive means mostly above about 0.92. This is one part of the list.

Assay: chemical genetic growth profiling, strain panel (AID 1159580);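 further: tested at 20 µM; growth read once vehicle control cultures reached saturation at 30 °C; 1 = growth at the plate median or of vehicle wells; lower values mean less growth of the strain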
Details: growth OD

Measured: normalized growth

NC(=O)c1cc([N+](=O)[O-])cc([N+](=O)[O-])c1
inactive: S. cerevisiae deletion strains, locus YJR075W, strain HOC1, hits give low values 1 | S. cerevisiae deletion strains, locus YKL009W, strain mrt4, hits give low values 0.985 | S. cerevisiae deletion strains, locus YKL068W, hits give low values 1 | S. cerevisiae deletion strains, locus YKL085W, strain MDH1 (second series), hits give low values 0.999 | S. cerevisiae deletion strains, locus YKL085W, strain MDH1, hits give low values 0.999 | S. cerevisiae deletion strains, locus YKL160W, strain elf1, hits give low values 1.01 | S. cerevisiae deletion strains, locus YKL190W, strain CNB1, hits give low values 1.01 | S. cerevisiae deletion strains, locus YKR001C, strain vps1, hits give low values 0.997 | S. cerevisiae deletion strains, locus YKR026C, strain gcn3, hits give low values 1.02 | S. cerevisiae deletion strains, locus YKR091W, strain srl3, hits give low values 1.02 | S. cerevisiae deletion strains, locus YLL001W, strain dnm1, hits give low values 1.06 | S. cerevisiae deletion strains, locus YLL026W, hits give low values 1.01 | S. cerevisiae deletion strains, locus YLL041C, strain sdh2, hits give low values 1 | S. cerevisiae deletion strains, locus YLR027C, strain aat2, hits give low values 0.989 | S. cerevisiae deletion strains, locus YLR039C, strain RIC1, hits give low values 1.24 | S. cerevisiae deletion strains, locus YLR058C, strain SHM2, hits give low values 1.01 | S. cerevisiae deletion strains, locus YLR102C, strain apc9, hits give low values 1 | S. cerevisiae deletion strains, locus YLR113W, strain HOG1, hits give low values 0.988 | S. cerevisiae deletion strains, locus YLR221C, strain rsa3, hits give low values 1.02 | S. cerevisiae deletion strains, locus YLR258W, strain gsy2, hits give low values 1 | S. cerevisiae deletion strains, locus YLR262C, strain YPT6 (second series), hits give low values 1.11 | S. cerevisiae deletion strains, locus YLR262C, strain YPT6, hits give low values 1.2 | S. cerevisiae deletion strains, locus YLR268W, strain sec22, hits give low values 0.963 | S. cerevisiae deletion strains, locus YLR320W, strain mms22, hits give low values 1.01 | S. cerevisiae deletion strains, locus YLR330W, strain CHS5, hits give low values 1.02 | S. cerevisiae deletion strains, locus YLR342W, strain FKS1 (second series), hits give low values 1.02 | S. cerevisiae deletion strains, locus YLR342W, strain FKS1, hits give low values 1.02 | S. cerevisiae deletion strains, locus YLR357W, strain rsc2, hits give low values 1 | S. cerevisiae deletion strains, locus YLR370C, strain arc18, hits give low values 1.02 | S. cerevisiae deletion strains, locus YLR371W, strain rom2, hits give low values 0.998 | S. cerevisiae deletion strains, locus YLR384C, strain iki3, hits give low values 1.02 | S. cerevisiae deletion strains, locus YLR418C, strain cdc73, hits give low values 0.861 | S. cerevisiae deletion strains, locus YML016C, strain PPZ1, hits give low values 1.03 | S. cerevisiae deletion strains, locus YML032C, strain rad52, hits give low values 0.974 | S. cerevisiae deletion strains, locus YML120C, strain ndi1, hits give low values 1.02 | S. cerevisiae deletion strains, locus YML124C, strain tub3, hits give low values 0.998 | S. cerevisiae deletion strains, locus YMR058W, strain fet3, hits give low values 0.955 | S. cerevisiae deletion strains, locus YMR078C, strain ctf18, hits give low values 0.999 | S. cerevisiae deletion strains, locus YMR125W, strain sto1, hits give low values 1.01 | S. cerevisiae deletion strains, locus YMR129W, hits give low values 1.02 | S. cerevisiae deletion strains, locus YMR205C, strain PFK2, hits give low values 1.04 | S. cerevisiae deletion strains, locus YMR223W, strain ubp8, hits give low values 0.979 | S. cerevisiae deletion strains, locus YMR231W, strain pep5, hits give low values 1.01 | S. cerevisiae deletion strains, locus YMR307W, strain GAS1, hits give low values 0.972 | S. cerevisiae deletion strains, locus YNL067W, strain RPL9B, hits give low values 0.999 | S. cerevisiae deletion strains, locus YNL071W, strain lat1, hits give low values 0.998 | S. cerevisiae deletion strains, locus YNL128W, strain TEP1, hits give low values 0.982 | S. cerevisiae deletion strains, locus YNL183C, strain NPR1, hits give low values 0.935 | S. cerevisiae deletion strains, locus YNL209W, strain ssb2, hits give low values 1.01 | S. cerevisiae deletion strains, locus YNL233W, strain BNI4, hits give low values 1.01 | S. cerevisiae deletion strains, locus YNL250W, strain rad50, hits give low values 1.01 | S. cerevisiae deletion strains, locus YNL271C, strain bni1, hits give low values 0.974 | S. cerevisiae deletion strains, locus YNL298W, strain CLA4, hits give low values 0.983 | S. cerevisiae deletion strains, locus YNL307C, strain MCK1, hits give low values 0.979 | S. cerevisiae deletion strains, locus YNL322C, strain KRE1 (second series), hits give low values 1.04 | S. cerevisiae deletion strains, locus YNL322C, strain KRE1, hits give low values 1.02 | S. cerevisiae deletion strains, locus YNR049C, strain mso1, hits give low values 1.01 | S. cerevisiae deletion strains, locus YNR052C, strain pop2, hits give low values 0.985 | S. cerevisiae deletion strains, locus YOL006C, strain TOP1, hits give low values 0.927 | S. cerevisiae deletion strains, locus YOL012C, strain htz1 0.763 | S. cerevisiae deletion strains, locus YOL147C, strain pex11, hits give low values 0.998 | S. cerevisiae deletion strains, locus YOR001W, strain rrp6, hits give low values 0.984 | S. cerevisiae deletion strains, locus YOR061W, strain CKA2, hits give low values 1.01 | S. cerevisiae deletion strains, locus YOR069W, strain VPS5, hits give low values 1.01 | S. cerevisiae deletion strains, locus YOR070C, strain gyp1, hits give low values 1 | S. cerevisiae deletion strains, locus YOR080W, strain dia2, hits give low values 1.02 | S. cerevisiae deletion strains, locus YOR083W, strain WHI5, hits give low values 1.02 | S. cerevisiae deletion strains, locus YOR106W, strain vam3, hits give low values 1 | S. cerevisiae deletion strains, locus YOR136W, strain idh2, hits give low values 0.993 | S. cerevisiae deletion strains, locus YOR144C, strain elg1, hits give low values 0.998 | S. cerevisiae deletion strains, locus YOR184W, strain ser1, hits give low values 0.976 | S. cerevisiae deletion strains, locus YOR231W, strain MKK1, hits give low values 0.963 | S. cerevisiae deletion strains, locus YOR265W, strain rbl2, hits give low values 1 | S. cerevisiae deletion strains, locus YOR270C, strain vph1, hits give low values 1.02 | S. cerevisiae deletion strains, locus YOR290C, strain snf2, hits give low values 1.01 | S. cerevisiae deletion strains, locus YOR316C, strain cot1, hits give low values 0.995 | S. cerevisiae deletion strains, locus YPL051W, strain arl3, hits give low values 0.97 | S. cerevisiae deletion strains, locus YPL055C, strain LGE1, hits give low values 0.96 | S. cerevisiae deletion strains, locus YPL078C, strain atp4, hits give low values 1.01 | S. cerevisiae deletion strains, locus YPL106C, strain sse1, hits give low values 1.02 | S. cerevisiae deletion strains, locus YPL240C, strain hsp82, hits give low values 1.01 | S. cerevisiae deletion strains, locus YPL241C, strain CIN2, hits give low values 1.03 | S. cerevisiae deletion strains, locus YPL256C, strain CLN2, hits give low values 0.965 | S. cerevisiae deletion strains, locus YPR119W, strain clb2, hits give low values 1 | S. cerevisiae deletion strains, locus YPR141C, strain kar3, hits give low values 1 | S. cerevisiae deletion strains, locus YPR163C, strain tif3, hits give low values 0.995 | S. cerevisiae deletion strains, locus YPR167C, strain met16, hits give low values 0.992 | S. cerevisiae deletion strains, strain wtn01, hits give low values 0.98 | S. cerevisiae strains, strain wild type, hits give low values 1.01
active: S. cerevisiae deletion strains, locus YNL248C, strain rpa49, hits give low values 0.879
